This note sets out measurements from PubChem BioAssay AID687041 (Broad Institute, 2013).

Potency and affinity values are given separately. Active and inactive are the calls of the source.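 Rule for the calls: active = compounds lowering miR-122 whose fitted half-maximal concentration is at most twice the top tested dose; inconclusive = flat fit with moderate reduction, or poor fit quality; inactive = the rest.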

The nature of the experiment: miR-122 quantity in Huh7 after inhibitor exposure – cell-based, RT-qPCR, dry powder, orthogonal assay for miR-122 inhibitor project, dose response (AID 687041). The conditions noted are these: Huh7 miR-122 level, 48 h; series mostly up to 35 µM; relative miR-122 level (fraction of control): at the top concentration.
As to `Cc1cc(Cl)c(Cl)cc1S(=O)(=O)NCCCn1ccnc1`, the “relative miR-122 level (fraction of control)” value was 0.911 (inactive).

For the compound `COc1ccc(S(=O)(=O)Nc2ccc(OC(F)F)cc2)c2cccnc12`, the “relative miR-122 level (fraction of control)” value is 1.16 (inactive). Turning to `Cc1cc(C(C)(C)C)cc(S(=O)(=O)NCCO)c1C`, the “relative miR-122 level (fraction of control)” value was 1.22 (inactive).

In the case of `Cc1cc(S(=O)(=O)NC2CCCCC2)c(C)s1`, the “relative miR-122 level (fraction of control)” value was 1.16 (inactive). On to `Cc1cccc(NS(=O)(=O)c2cc3c(cc2C)NC(=O)CO3)c1`, for which the “relative miR-122 level (fraction of control)” value is 0.95 (inactive). As for `Cc1ccc(NS(=O)(=O)c2cc(C(=O)NCc3ccccn3)ccc2Cl)cc1C`, the figure is 0.985 (inactive); as for `Cc1cc(C)c(C)c(S(=O)(=O)NC2CCCCC2)c1C`, 0.685 (inactive). As for `Cc1cc(C)c(S(=O)(=O)NC(C)C)c(C)c1-n1cnnn1`, the figure is 1.17 (inactive); as for `Cc1ccc(C(=O)C2Oc3ccccc3C3CC(c4ccc(C)cc4)=NN23)cc1` (stereo not given), 0.992 (inactive); as for `O=C(Nc1ccc2ccccc2c1)c1ccc(Cl)cc1Cl`, 2.03 (inactive). The result for `CCOc1cc(C)c(S(=O)(=O)NC2CCCCC2)cc1C` reads 0.676 (inactive); that for `Cc1ccc(C)c(S(=O)(=O)Nc2ccc3cn[nH]c3c2)c1`, 0.908 (inactive).

Take `O=C(Nc1ccc(N2CCOCC2)c(S(=O)(=O)Nc2cc(Cl)ccc2Cl)c1)c1cccnc1`: the “relative miR-122 level (fraction of control)” value was 1.07 (inactive). The result for `Cc1ccc(C)c(S(=O)(=O)Nc2ccc(-n3cnnn3)cc2)c1` reads 0.901 (inactive); that for `COC(=O)c1cc(S(=O)(=O)Nc2cc(OC)cc(OC)c2)cn1C`, 0.972 (inactive). As for `O=S(=O)(Nc1cccc2[nH]ncc12)c1ccc(F)c2ncccc12`, the “relative miR-122 level (fraction of control)” value was 0.846 (inactive).

On to `CN1C(=O)c2cccc3c(S(=O)(=O)NCCc4ccccc4)ccc1c23`, for which the “relative miR-122 level (fraction of control)” value was 0.827 (inactive). As for `Cc1ccc(C(C)C)cc1S(=O)(=O)Nc1cccnc1`, the figure is 1.21 (inactive); as for `Cc1cc(C)c(S(=O)(=O)NC2CC3CCC2C3)c(C)c1` (stereo not given), 0.851 (inactive). Take `CCOc1ccc(C)cc1S(=O)(=O)NC1CCCCC1`: the “relative miR-122 level (fraction of control)” value was 0.698 (inactive). For `CCN(CC)C(=O)CN(c1cc2c(cc1OC)oc1ccccc12)S(=O)(=O)c1ccccc1`, the “relative miR-122 level (fraction of control)” value was 0.384 (inactive). As for `COc1cccc(N2CCN(C(=O)c3oc4ccccc4c3NC(=O)CCc3cc(OC)no3)CC2)c1`, the “relative miR-122 level (fraction of control)” value was 0.682 (inactive). The result for `COc1ccc(C)cc1NS(=O)(=O)c1ccc2c(c1)N(C)CCO2` reads 0.687 (inactive). Take `COc1ccc(C(C)(C)C)cc1S(=O)(=O)NCC1CCCO1` (stereo not given): the “relative miR-122 level (fraction of control)” value was 0.947 (inactive). As for `COc1cc(C)c(C(C)C)cc1S(=O)(=O)n1cnc(C)c1`, the figure is 0.792 (inactive); as for `O=S(=O)(c1ccc2c(c1)CCCN2)N1CCC[C@@H]2CCCC[C@H]21`, 0.549 (inactive); as for `CCOc1ccccc1N1CCN(C(=O)c2cccc(-c3ccc(O)cc3)c2)CC1`, 0.555 (inactive). As for `CCCCNS(=O)(=O)c1ccc2nc(-c3cccnc3)cc(C(=O)NC(C)CC)c2c1` (stereo not given), the figure is 0.978 (inactive); as for `COc1ccc(S(=O)(=O)NCCN2CCOCC2)c2ccccc12`, 0.954 (inactive). The result for `Nc1c(S(=O)(=O)c2cccs2)c2nc3ccccc3nc2n1Cc1ccccc1` reads 0.7 (inactive).
